GC-B act – GC-B (human) receptor activation; activation, % at 10 µM; HEK293-GC-B cells, CNP EC30, cGMP TR-FRET; 0% at EC30 CNP, 100% saturating CNP; 0.11% of 370,000 active; AID 1920062;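 active = activation at 10 µM reaching about 35% in either raw or pattern-adjusted values, limit read from the data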
ALR H2O2 inh – human ALR oxidase inhibition via reduced H2O2; P55789; purified ALR, DTT oxidation, H2O2 HRP-luminol luminescence; inhibition, % (test concentration not listed); 3.8% of 290,000 active;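 active = mean replicate inhibition above about 79%, with every replicate also reaching it, limit read from the data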
HDAC3 inh – blocks human histone deacetylase 3 | inhibition, % at 8.3 µM | O15379 | 0.15% of 320,000 active | AID 2718 | recombinant HDAC3, fluorogenic peptide/trypsin coupled, fluorescence; in the data active = inhibition above about 26%, passing the limit was not always enough
NPR1 activator – GC-A (human) enzyme activation; activation, % at 10 µM; P16066; 0.14% of 370,000 active; HEK293 GC-A cells, cGMP TR-FRET, EC30 ANP; 0% at EC30 ANP, 100% saturating ANP; AID 1671463; in the data active = activation above about 40%
Target sequence (P16066 whole entry, looked up): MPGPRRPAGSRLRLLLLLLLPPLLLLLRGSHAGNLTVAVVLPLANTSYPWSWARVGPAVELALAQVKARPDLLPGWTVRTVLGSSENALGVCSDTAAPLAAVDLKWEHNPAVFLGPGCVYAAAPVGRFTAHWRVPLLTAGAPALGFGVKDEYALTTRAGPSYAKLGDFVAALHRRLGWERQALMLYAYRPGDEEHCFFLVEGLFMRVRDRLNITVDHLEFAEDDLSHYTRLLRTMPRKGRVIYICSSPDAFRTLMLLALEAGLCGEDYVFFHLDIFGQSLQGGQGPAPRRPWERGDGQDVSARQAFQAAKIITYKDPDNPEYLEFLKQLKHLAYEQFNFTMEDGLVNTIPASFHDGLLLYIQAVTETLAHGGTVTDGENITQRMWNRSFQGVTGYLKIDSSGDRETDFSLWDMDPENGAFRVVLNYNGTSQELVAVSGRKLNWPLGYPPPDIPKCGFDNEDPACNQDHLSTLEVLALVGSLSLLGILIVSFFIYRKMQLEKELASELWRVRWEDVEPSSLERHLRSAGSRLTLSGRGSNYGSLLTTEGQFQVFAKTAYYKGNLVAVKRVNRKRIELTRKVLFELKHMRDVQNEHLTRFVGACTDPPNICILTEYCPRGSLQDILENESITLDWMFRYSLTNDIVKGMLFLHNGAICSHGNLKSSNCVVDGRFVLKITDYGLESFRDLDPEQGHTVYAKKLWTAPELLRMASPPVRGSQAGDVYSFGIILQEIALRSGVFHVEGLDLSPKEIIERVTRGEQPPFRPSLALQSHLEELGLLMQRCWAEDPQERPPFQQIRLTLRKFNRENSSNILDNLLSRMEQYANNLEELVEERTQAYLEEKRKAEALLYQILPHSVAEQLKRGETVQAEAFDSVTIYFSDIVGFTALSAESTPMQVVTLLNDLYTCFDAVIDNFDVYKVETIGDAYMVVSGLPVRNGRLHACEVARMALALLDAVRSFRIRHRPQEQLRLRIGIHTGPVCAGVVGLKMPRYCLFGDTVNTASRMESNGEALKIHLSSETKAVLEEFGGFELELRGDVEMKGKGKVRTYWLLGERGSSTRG
Active calls of the source: *; ? = inconclusive; · = not tested or not shown. The sample as a whole holds a higher share of hits than the screen did.

SMILES	GC-B act	ALR H2O2 inh	HDAC3 inh	NPR1 activator
O=C(Cn1ccc(NC(=O)OCc2ccccc2)nc1=O)NCCc1c[nH]c2ccccc12	0	1	3	-2
Cc1cc(C(=O)N2CCCC(Nc3ccc(C(C)C)cc3)C2)nn1C (stereo not given)	-3	99*	6	3
CCSc1ncc(/C=N/Nc2ccc(Cl)cc2)n1C	-5	?	?	4
COc1ccc(S(=O)(=O)n2nc(OC(=O)c3ccco3)cc2N)cc1	4	97*	71*	7
CC1CCCC(C)N1C(=O)COC(=O)COc1ccc(C#N)cc1 (stereo not given)	-1	·	-3	-5
CCN(CC)c1ccc(CN(C(=O)c2cc(OC)c(OC)c(OC)c2)C2CCS(=O)(=O)C2)cc1 (stereo not given)	2	94*	-4	-5
Nc1ccc(Cc2ccc(N)c(C(=O)O)c2)cc1C(=O)O	5	4	-22	3
CCOC(=O)CSc1nc2ccccc2c(=O)n1Cc1ccco1	0	-21	0	-3
O=C(CSC1=NC(=O)C(Cc2ccccc2)C(=O)N1)Nc1ncccn1 (stereo not given)	-2	·	·	-1
COC(=O)c1ccc(CS(=O)(=O)c2ccc(F)cc2)o1	0	-2	4	-3
Cc1c[nH]c2cccc(OCC(CNC(C)(C)C)OC(=O)c3ccccc3)c12 (stereo not given)	-15	81*	-3	-36
COC(Cc1n[nH]c(=S)n1-c1ccccc1)OC	4	93*	0	2
CCCN1CCCc2cc(CN(CCCN3CCOCC3)C(=O)Nc3ccc(OCC)cc3)ccc21	-2	99*	6	-1
CCCCOCCCNC(=O)C[C@@H]1C(=O)N(Cc2ccc(OC)cc2)/C2=C/CCCCC[C@@]21C(=O)OCC	-5	·	·	-3
Cc1ccccc1-c1nc(CS(=O)CC(=O)NCc2ccccc2)c(C)o1 (stereo not given)	3	98*	0	-3
O=C(NCCc1ccccc1)C1CCCN(S(=O)(=O)c2cnc[nH]2)C1 (stereo not given)	-5	87*	-1	-4
O=C(NC1CCCCC1)N1CCN(c2ccccc2)CC1	3	·	2	3
CC(C)N(C(=O)[C@H]1CC(CC(=O)NCc2cccc(C(F)(F)F)c2)C(=O)N2CCc3c([nH]c4ccccc34)[C@]12C)C(C)C (stereo not given in full)	2	·	?	0
Cc1ccc(C(=O)N(C)[C@H]2C[C@H]3c4[nH]c5c(-c6cccc(C)c6)cccc5c4CCN3C[C@H]2[C@H](C)O)cc1	1	·	·	-2
COc1cccc(CN(C)C(=O)C2CC(=O)N(c3ccc4c(c3)OCCO4)C2)c1 (stereo not given)	0	-1	·	1
COc1ccc(CSc2nc(C)cc(=O)[nH]2)cc1Br	2	98*	-7	3
Cc1ccc(C2=CSC3=NNC4(CCCCC4)NN23)cc1	2	100*	6	7
CSc1ccc(-c2nc(CSCC(=O)NC3CC3)c(C)o2)cc1	-3	98*	-16	2
C[N+]1(CCCCSc2ccc(O)cc2)CCCCC1	0	99*	-4	0
O=[N+]([O-])c1cc(S(=O)(=O)C(F)(F)F)ccc1Sc1nc2ccccc2[nH]1	-17	91*	-1	-9
SMILES	GC-B act	ALR H2O2 inh	HDAC3 inh	NPR1 activator
CN(C)c1ccc(N=C/C=C2\N(C)c3ccccc3C2(C)C)cc1	-10	99*	13	-19
COc1ccc(-c2n[nH]c(=S)n2N)c(OC)c1	2	17	2	-1
Cc1cccc(C)c1OCC(=O)NNC(=O)CCCn1c(=O)oc2ccccc21	3	-9	4	0
C#CCOc1ccccc1CNc1ccccc1	0	98*	1	3
COc1ccccc1CNC(=O)CCNS(=O)(=O)/C=C/c1ccc(C)cc1	-4	1	2	-1
Cc1ccc(Nc2c(-c3ccc(N4CCOCC4)cc3)nc3ncccn23)c(C)c1	3	·	15	16
COc1ccccc1NC(=O)c1ccc2[nH]c(C)c(C)c2c1	-3	87*	-8	1
Cc1[nH]c2ccccc2c1CCNS(=O)(=O)c1ccc(S(N)(=O)=O)cc1	-6	90*	0	0
Cc1ccc(/C=C2/C(=O)ON=C2c2ccccc2)o1	33	69	9	39
Cc1ccc(-c2csc(NC(=O)CSc3nc(C)cc(=O)[nH]3)n2)cc1	-4	99*	1	2
CCCCCCC(=O)N(O)C1CC(=O)N(c2ccc(C)cc2)C1=O (stereo not given)	8	-2	?	23
Cc1ccc(S(=O)(=O)Nc2cccc(Cl)c2)cc1NC(=O)C1CC1	-2	-6	3	-1
COc1ccc(-c2[nH]c(-c3ccc4c(c3)OCO4)nc2-c2ccccc2)cc1	-1	·	-19	-5
Cc1occc1-c1nnc(SCC(=O)Nc2ccccn2)o1	-5	24	5	5
O=C(C(=O)N1CCN(c2ccccc2Cl)CC1)c1c[nH]c2ccccc12	6	-3	2	-4
CN1CCc2cccc3c2[C@H]1Cc1ccc(O)c(O)c1-3	-5	99*	1	-9
COc1ccc(-n2c(C)cc(C(=O)CSc3nn4c(=O)c(C(C)(C)C)nnc4s3)c2C)cc1	-4	7	-7	0
CC1(C)SC(=S)N(/N=C/c2ccc(O)cc2)C1N(O)C(=O)Nc1ccc([N+](=O)[O-])cc1 (stereo not given)	-1	81*	20	0
N#C/C(=C\c1ccc(F)c(F)c1)C(=O)NC1CCCCC1	-1	98*	-16	1
Nn1c(SCC(=O)Nc2ccc(OCc3ccccc3)cc2)nnc1-c1cc(-c2ccccc2)n[nH]1	-12	·	·	-7
COC(=O)c1c(NC(=O)CN2CCN(Cc3ccc4c(c3)OCO4)CC2)sc(C)c1C	-2	97*	-5	1
COc1cc(/C=N/NC(=O)c2ccc3c(c2)OCCO3)cc(Cl)c1O	-6	94*	-31	-4
NS(=O)(=O)c1ccc(NC(=O)COC(=O)Cc2c[nH]c3ccccc23)cc1	1	50	-8	3
CC(C)NC(=S)N/N=C/c1ccc(N2CCOCC2)cc1	12	99*	-9	4
N#CCCN(Cc1ccccc1)C(=O)c1nccnc1C(=O)O	1	·	-3	4
SMILES	GC-B act	ALR H2O2 inh	HDAC3 inh	NPR1 activator
O=C(O)c1ccc(Sc2nnc(-c3cccc(Br)c3)o2)c([N+](=O)[O-])c1	4	99*	6	-1
COc1ccc(C2c3[nH]c4ccccc4c3CCN2C(=O)c2cn3ccccc3n2)c(F)c1 (stereo not given)	26	-1	12	16
CC(=O)N1CCOc2ccc(S(=O)(=O)NC(C)c3ccccc3)cc21 (stereo not given)	0	-1	2	1
Cc1ccc(C2NC(=O)c3c(sc(C)c3C)N2)c(O)c1 (stereo not given)	-2	92*	11	3
CCCCSCCCNC(=O)CS(=O)Cc1nc(-c2cccc(C)c2)oc1C (stereo not given)	1	99*	-1	-1
COc1cc(OC)cc(C(=O)NCC2CCCN(C(=O)c3csc(C(C)C)n3)C2)c1 (stereo not given)	-1	-7	8	-2
C/C(=N\N=C(/N)c1nonc1N)c1ccc2c(c1)OCO2	0	0	-1	5

Screening results deposited in PubChem BioAssay by several laboratories.
